# Measured values: PubChem BioAssay AID485364 (National Center for Advancing Translational Sciences (NCATS), 2010)
# Among all 360,000 compounds or so, about 11,000 (3.1%) were called active. Roughly 4% stayed inconclusive and do not appear here. This excerpt belongs to a sample that is enriched for actives. A number with no mark means an inactive call. Calls come from the whole dose curve; as a rule, active = well fitted inhibition curve with a large enough effect; inconclusive = small, poorly fitted or top-dose-only effect; inactive = no such curve, though single readings can be large or run the other way.
# Biological target: Schistosoma mansoni thioredoxin glutathione reductase (TGR) (UniProt Q962Y6)
# Experiment: qHTS Assay for the Inhibitors of Schistosoma Mansoni Peroxiredoxins; note: nearly all actives have a fitted effect of over 60% in size
# Settings: purified TGR, DTNB reduction, TNB absorbance 405 nm; series mostly up to 114 µM; activity change, negative = inhibition: at the top concentration
# Procedure, shortened: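 First, TGR (20 nM dispensed) and NADPH were mixed with compound. Second, a 15 min room-temperature incubation followed. Third, further NADPH and then DTNB were added to start the reaction. Finally, TNB absorbance was monitored kinetically.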
# % is set by controls: 0 for no effect and ±100 for the full control effect; potency is the fitted concentration of half-maximal effect.
SMILES,Potency,"activity change, negative = inhibition [%]"
Cc1nnc(N2CCCC(C(=O)NCCN(C)C)C2)c2nn(-c3ccccc3)c(C)c12 (centres undefined),,38.7
CC1=C(C(=O)OCc2ccc(C)cc2)C(c2c(Cl)cccc2Cl)CC(=O)N1 (centres undefined),,-1.29
CCN(Cc1ccccc1)Cc1c(O)ccc2c(=O)c(-c3ccc(Cl)cc3Cl)coc12,,-29.1
Cc1csc2nc(COC(=O)c3ccc(NC(=O)COc4ccccc4F)cc3)cc(=O)n12,,2.87
O=C(c1cc(-c2ccc(Cl)s2)nc2ccccc12)N1CCOCC1,,-7.38
CC(NC(=O)CCc1cn(Cc2ccccc2Cl)c2ccccc12)c1ccccc1 (centres undefined),,9.78
COc1ccc(NC(=O)Nc2cccc(-c3noc(C)n3)c2)cc1,,-2.78
COC(=O)c1ccc(CSc2nnc(N)s2)o1,,0.472
Cc1cc(OC(C)C(=O)Nc2sc3c(c2C(N)=O)CCCC3)ccc1Cl (centres undefined),,11.2
CCOC(=O)C1CCN(c2ncnc3c2c(-c2ccccc2)cn3-c2cccc(C)c2)CC1,,14.4
CCCNC(=O)C1CCN(c2nc3ccc(C)cc3[nH]2)CC1,,13.9
COc1ccc(-n2c(SCC(=O)Nc3ccc(Cl)c(C)c3)nc3n[nH]c(C)c3c2=N)cc1,,5.5
COc1cc(OC)c(N(C)C(=O)c2cc3c(=O)oc4ccccc4c3s2)cc1Cl,,-2.14
CCOC(=O)c1cc2c(=O)n3ccccc3nc2n(CC2CCCO2)c1=NC(=O)c1ccc(C(C)(C)C)cc1 (centres undefined),,1.91
COc1cc(-c2nc(S(=O)(=O)c3ccc(Cl)cc3)c(N(C)C)o2)cc(OC)c1OC,25.1 µM (active),
Cc1nnc(SCC(=O)N2CCOCC2)[nH]c1=O,,-0.867
COc1cccc(C(c2c(O)cc(C)n(Cc3ccco3)c2=O)N2CCN(c3ccccc3)CC2)c1 (centres undefined),3.16 µM (active),
Cc1ccc(C(=O)N2CC(=O)Nc3ccccc32)o1,,-3.55
Cc1occc1C(=O)N1CCCc2ccccc21,44.7 µM (active),
CCc1ccc(NC(=O)c2cc(S(=O)(=O)N3CCCC(C)C3)cn2C)cc1 (centres undefined),,-0.776
Cc1ccc(SCC(=O)Nc2ccc3oc(-c4ccccc4C)nc3c2)cc1,,4.39
CCOC(=O)C1=C(O)/C(=C/c2ccc(OCC(=O)Nc3ccc(C)cc3)cc2)N=C1C,,-27.1
O=C(CSc1nnc(-c2c[nH]c3ccccc23)o1)c1ccccc1,,-1.66
Cc1ccc(CCNC(=O)c2ccc(CNS(=O)(=O)c3ccc(C)cc3)cc2)cc1,,-4.55

SMILES,Potency,"activity change, negative = inhibition [%]"
Cc1ccccc1CNC(=O)C(=O)NCC(c1cccs1)S(=O)(=O)c1cccs1 (centres undefined),25.1 µM (active),
COc1cccc(N(CC(=O)NCCSc2ccccn2)S(C)(=O)=O)c1,,0.808
Cc1n[nH]c(=O)c2c(NC(=O)CSc3ccccc3F)oc(C)c12,,-30.9
CCCSc1nc2sc3c(c2c(=O)n1-c1cccc(Br)c1)CC(C)(C)OC3,,7.71
Cc1cc(C(=O)OCC(=O)Nc2ccccc2Cl)c(C)o1,,-10.9
COc1cccc(N2CCN(C3CC(=O)N(c4ccc(Cl)cc4)C3=O)CC2)c1 (centres undefined),39.8 µM (active),
O=C1[C@@H]2C(c3cccnc3)=NO[C@@H]2C(=O)N1c1ccc(Cl)cc1Cl,8.91 µM (active),
COc1ccc(N2CCN(C3=NS(=O)(=O)C(c4cccc(Br)c4)=C3C)CC2)cc1,,-3.56
Cn1c(=O)c2c(SCC(=O)NCC3CCCO3)nc(-c3ccccc3F)nc2n(C)c1=O (centres undefined),,4.44
CCOC(=O)c1ccc(NC(=O)c2ncn(-c3ccccc3)n2)cc1,,-0.841
CC(C)Cn1c(CCC(=O)O)ccc1-c1cccs1,22.4 µM (active),
C[C@@H](NC(=O)OC(C)(C)C)c1nnc(S(=O)(=O)Cc2ccccc2)o1,0.794 µM (active),
COc1ccc(NS(=O)(=O)c2ccc3oc(SCC(N)=O)nc3c2)cc1,,-0.717
N#C/C(=C\c1ccccc1F)c1nc2ccccc2c(=O)[nH]1,,7.82
CCc1cccc(NC(=O)CN(C)S(=O)(=O)c2ccc3[nH]c4c(c3c2)CCCC4)c1,,-3.12
NS(=O)(=O)c1ccc2nc(NC(=O)COc3ccccc3)sc2c1,,0.388
COc1ccccc1NC(=O)c1cc(Cl)nnc1Cl,,-15.3
O=C(CSc1nnc(-c2ccco2)o1)NCC(=O)c1ccccc1,44.7 µM (active),
COc1ccc(-c2csc3ncnc(N4CCN(S(=O)(=O)c5ccccc5C#N)CC4)c23)cc1,,-8.78
Cc1ccc(C(C(=O)NCc2ccco2)N(CC2CCCO2)C(=O)Cn2nnc3ccccc32)cc1 (centres undefined),,-9.71
COC(=O)c1cnc(N2CCN(c3ccccc3OC)CC2)c2ccccc12,,4.26
CN(C)c1ccc(C(CNS(=O)(=O)c2cc(F)ccc2F)N2CCOCC2)cc1 (centres undefined),44.7 µM (active),
CCOC(=O)c1ccccc1NC(=S)N1CCC(C(N)=O)CC1,,3.23
Cc1ccc(CN2CCC(CNC(=O)c3cnn(-c4ccccc4Cl)c3C3CCN(C(=O)OC(C)(C)C)CC3)CC2)cc1,,-7.74

SMILES,Potency,"activity change, negative = inhibition [%]"
COc1ccccc1CNS(=O)(=O)c1ccc(C)cc1,,0.213
COc1ccc(-c2nc(SCC(=O)N3CCCC3)n[nH]2)cc1,,8.14
CCOC(=O)C(=O)C1C(=O)Nc2ccccc21 (centres undefined),28.2 µM (active),
O=C(Nc1ccc(F)cc1F)c1ccc2c(=O)n3c(nc2c1)CCCCC3,,-3.37
O=C1c2ccccc2C(=O)N1CCOc1ccc(F)cc1,,0
Cc1ccc(Cc2c(C)nc3nc(SCC(=O)NCCN4CCOCC4)nn3c2C)cc1,,-11.8
Cc1ccc(/C=C/C(=O)O)cc1S(=O)(=O)N1CCC(Cc2ccccc2)CC1,25.1 µM (active),
COc1ccc(S(=O)(=O)NCc2cccn2Cc2cccc(C)c2)cc1,,-10.6
COc1ccccc1NC(=O)/C=C/C(N)=O,2.82 µM (active),
COc1ccccc1N1CCN(CCCNC(=O)c2cnn(-c3ccccc3Cl)c2C2CCN(C(=O)OC(C)(C)C)CC2)CC1,,-10.9
CNC(=S)N/N=C/c1ccc(N2CCOCC2)s1,28.2 µM (active),
CCc1ccc(NC(=O)CN2CCSc3ccc(S(=O)(=O)N4CCCC4)cc32)cc1,,6.65
O=C(NCC(c1ccc(Cl)cc1)N1CCOCC1)c1ccccc1F (centres undefined),,-1.87
Cc1cc(C)c2nc(N(CCN(C)C)C(=O)/C=C/c3cccs3)sc2c1,,-18
COc1ccc(NS(=O)(=O)c2cc3c4c(c2)CC(=O)N4CCC3)cc1Cl,,-0.0014
CCCCn1c(SCC(=O)N2CCC(C(=O)OCC)CC2)nc2cc(S(N)(=O)=O)ccc21,,-11.3
CCC(=O)Nc1ccccc1-c1nc2ccccc2n(CC(=O)Nc2ccc(C)c(C)c2)c1=O,,4.89
COc1ccc(NC(=O)CN(C)C(=O)c2n[nH]c3ccccc23)cc1,,1.25
COc1ccc(C2CC(c3cccs3)=NN2C(=O)CSc2nncs2)cc1OC (centres undefined),,-11.3
CCOC(=O)N1CCN(CC(=O)c2c(C)[nH]c3ccccc23)CC1,35.5 µM (active),
Clc1ccccc1CSc1nncn2c1cc1occc12,,-12.1
CC1CCN(CC(=O)c2c[nH]c3ccccc23)CC1,,2.55
COc1ccc(S(=O)(=O)Nc2ccc3oc(C)c(C(C)=O)c3c2)cc1,,-27.8
COc1cccc(CNC(=O)C(NS(=O)(=O)c2ccc3nc(C)sc3c2)C(C)C)c1 (centres undefined),,6.17

SMILES,Potency,"activity change, negative = inhibition [%]"
Cc1ccc(C)c(NC(CC(=O)c2ccccc2)C(=O)OCC(=O)c2cccs2)c1 (centres undefined),12.6 µM (active),
COc1ccc(S(=O)(=O)N2CCC(C(=O)N3CCOCC3)CC2)cc1OC,79.4 µM (active),
CCOc1cc(C2C(C(=O)OC)=C(C)NC3=C2C(=O)c2ccccc23)ccc1O (centres undefined),,4.85
COc1ccc(Cl)cc1NC(=O)CCC(=O)c1ccc(C)cc1,,3.91
CCCOC(=O)c1c(NC(=O)c2cc3nc(-c4ccc(OC)cc4)cc(C(F)(F)F)n3n2)sc2c1CCCC2,,53.4
Cc1ccc(Cn2cc(CCC(=O)NCc3ccc(OC(C)C)cc3)c3ccccc32)cc1,,11.8
COc1ccc(C(=O)c2c(C)oc3cc([N+](=O)[O-])c(O)c([N+](=O)[O-])c23)cc1,,-31.7
Cc1cccc(-n2ccnc2SCC(=O)Nc2cc(C(F)(F)F)ccc2Cl)c1,,0.387
CCCCn1c(CNC(=O)C23CC4CC(CC(C4)C2)C3)nnc1SCC(=O)Nc1ccc(C)cc1,,-6.55
CCOc1ccccc1NC(=O)CN1CCCN(Cc2cccc(Cl)c2)S1(=O)=O,,5.08
O=S(=O)(NCCc1nnc2ccc(SCc3ccc(Cl)cc3Cl)nn12)c1ccccc1,,6.82
CCn1cc(C(=O)N(C)Cc2ccccc2)c(=O)c2cc(S(=O)(=O)N3CCCCCC3)ccc21,,6.08
CC(C)c1c(O)nc(SCCOc2ccc(Cl)cc2)[nH]c1=O,,0.293
C#CCOc1ccc(C2CC(=O)Nc3c2c(C)nn3-c2nc(C)cc(C)n2)cc1 (centres undefined),,-14.6
COc1ccc(C(=O)NN2C(=O)C3C(c4ccccc4)C=CC(c4ccccc4)C3C2=O)cc1 (centres undefined),,0.253
Cc1ccc(S(=O)(=O)c2c(Nc3cccc(Cl)c3)sc(C(=O)c3ccc4c(c3)OCO4)c2N)cc1,,-2.28
O=C(Nc1ncc2c(n1)-c1ccccc1OC2)c1ccc(Cl)cc1,,-18.3
CN(CC(=O)Nc1cccc(C(F)(F)F)c1)S(=O)(=O)c1cccs1,,-0.406
COC(=O)/C=C\C(=O)Nc1cccc([N+](=O)[O-])c1,0.794 µM (active),
O=C(COc1ccccc1F)OCc1cc(=O)n2nc(C3CCCCC3)sc2n1,,1.42
Cc1ccc(C2CC(c3cccc(C)c3)n3nc(N)nc3N2)cc1 (centres undefined),,4.95
COc1ccccc1CNC(=O)CCCN1C(=O)NC2(CCCC2)C1=O,,-11.2
